# From article PMC11024108
# Molecular target: Septin-5 (UniProt Q9Z2Q6)
# Test: cross-link between two proteins; cross-linking mass spectrometry
# Sequence of Septin-5 (Q9Z2Q6 whole entry): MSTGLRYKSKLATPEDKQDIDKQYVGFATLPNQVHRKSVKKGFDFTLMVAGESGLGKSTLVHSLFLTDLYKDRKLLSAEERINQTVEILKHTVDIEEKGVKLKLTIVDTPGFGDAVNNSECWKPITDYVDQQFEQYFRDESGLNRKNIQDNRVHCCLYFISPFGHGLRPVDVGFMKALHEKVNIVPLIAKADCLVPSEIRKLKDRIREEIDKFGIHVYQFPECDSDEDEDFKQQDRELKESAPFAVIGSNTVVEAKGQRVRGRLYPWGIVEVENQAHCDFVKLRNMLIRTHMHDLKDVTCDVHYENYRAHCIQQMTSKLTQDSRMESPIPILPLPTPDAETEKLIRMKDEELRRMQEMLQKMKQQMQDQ
row,Substance,listed as a hit
1,"Septin-4, P28661",yes
2,"Septin-11, Q8C1B7",yes
3,"Septin-6, Q9R1T4",yes
4,"Septin-8, Q8CHH9",yes
